Results on 24 compounds are retold here after PubChem BioAssay (NCI).

Structures are written as SMILES. This is part of a sample that, as a whole, favours compounds with a hit. Of some 83,000 tested, about 20% had one in any assay.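 Note: values are percent growth. 100 is the growth of untreated cells, values between 100 and 0 indicate rising inhibition; between -100 and 0 indicates cell death.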 A number with no mark means an inactive call. Calls of active or inactive are those of the source. Rule for the calls: active = growth percent below 10; inactive = the rest.

Common to all, as to test: NCI-60 one-dose screen, 48 h (100 = growth as untreated, 0 = no growth, -100 = all killed)
What all share (conditions): 10 µM unless noted

Experiment [1] has as its system NCI-H23 lung.
The subject of experiment [2] is NCI-H226 lung.
Experiment [3] concerns NCI-H322M lung.
Experiment [4] deals with HOP-62 NSCLC.
The subject of experiment [5] is NCI-H460 lung.
Experiment [6] has as its system HOP-92 NSCLC.
The test system of experiment [7] is NCI-H522 lung.
Experiment [8] deals with A549/ATCC NSCLC.
Experiment [9] relates to 786-0 renal.
Experiment [10] concerns COLO 205 colon.

`COc1ccc(-c2nc(SCCC(C)C)nc(N/N=C\c3cccc([N+](=O)[O-])c3)c2C#N)cc1`: the growth is 28.7% in experiment [1]; 44.5% in experiment [2]; 45.6% in experiment [3]; 17.7% in experiment [4]; 13.3% in experiment [5]; 50.9% in experiment [6]. Also, the growth was 29.8% in experiment [7], 11.7% in [8], 15.3% in experiment [9] and 42% in experiment [10].

Regarding `Cc1cccc(NC(=O)N/C(N)=N/c2nc(C)c(C)s2)c1`, the growth in [1] was 61.9%; in experiment [2] it was 71.3%; in experiment [3], 82.7%; in [4] it was 55.3%; in experiment [5], 20.2%; in experiment [6], 67.5%. For the same compound, the growth was 24.2% in [7], 42.6% in [8], 83.1% in experiment [9] and 36% in [10].

On to `CCCCCCCCCCCCCCCCCCOc1ccccc1CC(=O)OCCC[N+](C)(C)C`, for which the growth in [1] is 46.4%; in experiment [2] it was 78%; in experiment [3] it was 84.3%; in experiment [4], 67.1%; in [5] it was 80.1%; in experiment [6], 39.6%. Besides, the growth in [7] was 36.3%; in [8], 54.2%; in experiment [9], 50.7%; in experiment [10], 16.7%.

For `Cn1c(I)c(C#C[Si](C)(C)C)c(=O)n(C(=O)c2ccccc2)c1=O`, the growth is 51.7% in experiment [1]; 79.6% in [2]; 94.9% in experiment [3]; 59.1% in [4]; 55.4% in experiment [5]; -27.1% (active) in experiment [6]. Further, the growth in experiment [7] is -66.2% (active); in [8], 80%; in experiment [9] it was -66.6% (active); in experiment [10], -7.64% (active).

On to `CC1O[C@@H](OC2[C@H](OC(=O)/C=C/c3ccc(O)c(O)c3)C(COC3O[C@H](C)C(O)C(O)[C@@H]3O)O[C@@H](OCCc3ccc(O)c(O)c3)[C@H]2O)[C@@H](O)C(O)[C@H]1O` (some centres undefined), for which the growth is 101% in experiment [1]; 112% in experiment [2]; 89.4% in experiment [3]; 103% in [4]; 109% in experiment [5]; 102% in experiment [6]. For the same compound, the growth is 86.6% in experiment [7], 89.8% in [8], 98.8% in experiment [9] and 104% in experiment [10].

In the case of `CN1CCN(CC(=O)Nc2nc(-c3cccc(NS(=O)(=O)c4cccc5c(N(C)C)cccc45)c3)cs2)CC1`, the growth in experiment [1] was 57.6%; in experiment [2], 75.2%; in [3], 105%; in experiment [4], 85.9%; in experiment [5], 55.7%; in [6] it was 57.6%. Besides, the growth in experiment [7] is 67.7%; in [8], 72.5%; in [9] it was 79.5%; in experiment [10], 76.9%.

As for `CCN(CC)CCCNc1ccc(Nc2ccc(OC)cc2)cc1`, the growth was 92.3% in experiment [1]; 110% in experiment [2]; 83.3% in [3]; 98.1% in experiment [4]; 64.2% in experiment [5]; 83.6% in experiment [6]. Moreover, the growth was 64% in experiment [7], 92.1% in experiment [8], 94.2% in experiment [9] and 85.7% in experiment [10].

As to `Fc1c[c-]c(-c2ccccn2)c(F)c1.[CH3-].[Pt+2].c1ccc(P(C[PH+](c2ccccc2)c2ccccc2)c2ccccc2)cc1`, the growth in experiment [1] is -51.1% (active); in experiment [2], 3.56% (active); in experiment [3] it was 2.51% (active); in [4], 0.563% (active); in experiment [5], -68.8% (active); in experiment [6], -80.7% (active). The growth in experiment [7] was -24% (active); in [8], -0.672% (active); in [9] it was -52.5% (active); in experiment [10], -29.9% (active).

As for `O=C(O)CN1C(=O)CCC1=O`, the growth in [1] was 104%; in experiment [2], 101%; in experiment [3], 123%; in experiment [4], 97.1%; in experiment [5], 115%; in experiment [6] it was 97.2%. Moreover, the growth was 103% in experiment [7], 98.4% in [8], 105% in [9] and 118% in experiment [10].

On to `CN(C)c1ccc(-c2cc(-c3ccc(Nc4nc(Nc5ccc(Cl)cc5)nc(Nc5ccc(Cl)cc5)n4)cc3)no2)cc1`, for which the growth in experiment [1] was 45%; in experiment [2] it was 87.1%; in experiment [3], 65.2%; in [4], 63.6%; in [5] it was 27.1%; in experiment [6], -11.5% (active). For the same compound, the growth in [7] was 55.9%; in experiment [8] it was 23.1%; in experiment [9], 36.9%; in experiment [10], 0.291% (active).

For the compound `Cc1cccc(-c2nc(N(C)c3ccc4ncsc4c3)c3ccccc3n2)n1`, the growth in experiment [1] is 78.2%; in experiment [2] it was 84%; in experiment [3], 100%; in experiment [4], 69.7%; in [5] it was 70.7%; in experiment [6], 91.8%. For the same compound, the growth in experiment [7] is 30.4%; in experiment [8] it was 48.5%; in experiment [9], 94%; in [10], 57.3%.

Regarding `Cc1ccc(C(=O)C2=C(O)C(=O)N(Cc3cccnc3)C2c2ccccc2F)o1` (centres undefined), the growth in [1] is 97.9%; in experiment [2], 96.5%; in experiment [3], 108%; in experiment [4], 91.6%; in [5] it was 107%; in experiment [6], 83.9%. For the same compound, the growth in experiment [7] was 106%; in [8], 87.3%; in experiment [9], 86.2%; in [10] it was 108%.

Regarding `COc1ccc2c(c1)C(=O)/C(=C/c1cccc(OCC(=O)Nc3nc(C)c(C)s3)c1)O2`, the growth in experiment [1] is -38.6% (active); in [2], 71.8%; in experiment [3], 122%; in [4], 94.8%; in experiment [5], 158%; in experiment [6], -74.8% (active). For the same compound, the growth in [7] is -72.4% (active); in experiment [8] it was 46.8%; in [9] it was -17.2% (active); in experiment [10], -59.1% (active).

Turning to `CC/C=C\C[C@H](O)C/C=C1/C(=O)C=C[C@@H]1C/C=C\CCCCO`, the growth in experiment [1] was 60.9%; in experiment [2], -23.9% (active); in [3] it was 50.8%; in experiment [4], 6.06% (active); in experiment [5], 0.172% (active); in [6], 48.8%. Further, the growth in experiment [7] is -40.2% (active); in [8], 5.55% (active); in experiment [9], -49.6% (active); in experiment [10] it was -34.3% (active).

`CN1C(=O)N(C)C2C1NN=c1s/c(=C\c3ccccc3)c(=O)n12` (centres undefined): the growth in experiment [1] is 64.1%; in experiment [2] it was 80.2%; in experiment [3], 59%; in experiment [4], 46.9%; in experiment [5], 17.5%; in [6] it was 73.9%. For the same compound, the growth in experiment [7] is 12.5%; in [8] it was 39.9%; in experiment [9], 30.5%; in experiment [10], 11.9%.

Turning to `O=S(=O)(O)c1ccc(N/N=C/c2ccccc2Cl)cc1`, the growth in experiment [1] is 108%; in [2] it was 111%; in [3] it was 108%; in experiment [4] it was 123%; in [5], 109%; in experiment [6], 116%. The growth is 96.9% in [7], 99.5% in experiment [8], 95.6% in experiment [9] and 112% in experiment [10].

For the compound `CC1=CN2C(=O)C3C4=C(CCCC4)SC3N=C2CN1c1c(C)cccc1C` (centres undefined), the growth in [1] is 91.1%; in [2], 71%; in experiment [3], 109%; in experiment [4], 82.5%; in [5], 76.6%; in experiment [6], 55.2%. Moreover, the growth is 77.4% in experiment [7], 82.4% in experiment [8], 75.9% in [9] and 110% in experiment [10].

Turning to `N#Cc1c(N)nc(NCCO)nc1-c1ccc(F)cc1`, the growth in [1] was 96.7%; in experiment [2], 77.1%; in experiment [3], 102%; in [4], 93.3%; in experiment [5], 103%; in experiment [6] it was 75.9%. Besides, the growth was 86.6% in [7], 71.8% in experiment [8], 97.1% in experiment [9] and 92.5% in experiment [10].

Take `CCOC(=O)C/C(C)=N\NC(=O)c1ccncc1`: the growth in experiment [1] is 101%; in experiment [2], 112%; in experiment [3] it was 90.6%; in experiment [4] it was 97.7%; in experiment [5] it was 103%; in experiment [6], -2.59% (active). The growth in [7] is 95.3%; in experiment [8] it was 105%; in experiment [9], 92.1%; in [10], 124%.

Turning to `O=c1cc(C2NNC(=S)N2)c2ccc3ccccc3c2o1` (centres undefined), the growth in experiment [1] was 91.6%; in experiment [2], 101%; in experiment [3], 101%; in experiment [4], 95.1%; in [5] it was 98.6%; in experiment [6] it was 103%. Moreover, the growth is 87.1% in [7], 108% in experiment [8], 100% in experiment [9] and 104% in experiment [10].

As to `COc1cc(C2CC(c3cc(OC)c(OCCCOc4ccc(-n5c(/C=C/c6ccccc6)nc6ccccc6c5=O)cc4)c(OC)c3)=NO2)cc(OC)c1OC` (centres undefined), the growth in experiment [2] was 110%; in experiment [3], 123%; in experiment [4], 122%; in [5], 113%; in experiment [6] it was 42.5%; in experiment [7], 91.1%. Besides, the growth in experiment [8] is 99.7%; in [9], 108%; in experiment [10], 115%.

In the case of `COc1cc(C2NC(=O)c3ccccc3N2)ccc1OCCCCCOc1c(OC)cc(C2=NOC(c3cc(OC)c(OC)c(OC)c3)C2)cc1OC` (centres undefined), the growth is 59.5% in experiment [1]; 71.5% in [2]; 103% in experiment [3]; 95.1% in [4]; 63.4% in [5]; 38.3% in experiment [6]. The growth is 56.3% in experiment [7], 67.5% in experiment [8], 95% in experiment [9] and 108% in [10].

As for `COc1ccc(-c2cc(-c3cc(OC)ccc3OC)nc(SCC(=O)c3ccccc3)c2C#N)cc1`, the growth in [1] is 92.7%; in experiment [2] it was 84.4%; in [3], 103%; in [4], 89.9%; in [5] it was 102%; in [6], 92.3%. For the same compound, the growth in experiment [7] is 79%; in experiment [8], 92.7%; in [9] it was 109%; in experiment [10] it was 97.8%.

For the compound `COc1ccc(C2=Nc3c(N)ncnc3NC(c3ccc4c(c3)OCO4)C2)cc1` (centres undefined), the growth in experiment [1] was 69.7%; in [2] it was 85.5%; in experiment [3], 99.4%; in [4], 68.1%; in experiment [5] it was 102%; in [6], 45.4%. Moreover, the growth in experiment [7] is 87.4%; in [8], 89.3%; in [9], 55.6%; in [10], 102%.
